Drawing on PubChem BioAssay AID1529 (NMMLSC, 2009), this text covers binding response (% of control) for 94 molecules.

Among all 290,000 compounds or so, about 4,200 (1.4%) were called active.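 How the source made its calls: active means binding response more than 3 SD above or below the average of its plate-row segment, actives on both sides; inconclusive means wells at one plate position flagged as instrument error; inactive means the rest.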 For the sample, actives were picked, then their nearest neighbours and some compounds at random.

Sequence of Mitogen-activated protein kinase kinase kinase 3 (Homo sapiens) (Q99759 whole entry, looked up): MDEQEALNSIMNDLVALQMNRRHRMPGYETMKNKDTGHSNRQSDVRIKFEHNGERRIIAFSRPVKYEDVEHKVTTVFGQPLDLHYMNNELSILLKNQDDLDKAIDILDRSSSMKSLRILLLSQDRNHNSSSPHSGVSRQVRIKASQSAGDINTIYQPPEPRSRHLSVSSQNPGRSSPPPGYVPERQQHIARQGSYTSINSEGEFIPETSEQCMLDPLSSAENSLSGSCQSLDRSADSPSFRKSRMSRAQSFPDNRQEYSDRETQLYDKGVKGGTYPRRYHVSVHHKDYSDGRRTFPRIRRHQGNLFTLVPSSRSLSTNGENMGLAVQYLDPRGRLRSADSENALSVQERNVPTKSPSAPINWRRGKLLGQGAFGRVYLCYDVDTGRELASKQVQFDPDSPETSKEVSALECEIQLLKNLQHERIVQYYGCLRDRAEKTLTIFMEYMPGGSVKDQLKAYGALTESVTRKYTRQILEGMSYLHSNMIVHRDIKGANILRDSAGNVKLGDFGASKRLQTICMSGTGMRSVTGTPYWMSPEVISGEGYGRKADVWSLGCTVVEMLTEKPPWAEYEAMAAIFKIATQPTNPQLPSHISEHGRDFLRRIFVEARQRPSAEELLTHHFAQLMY

This experiment has as its target Mitogen-activated protein kinase kinase kinase 3 (Homo sapiens) (UniProt Q99759). As to the kind of experiment: modulators of MEKK3-MEK5 PB1 binding, primary screen, biochemical, wildtype MEKK3, multiplex bead flow cytometry, Alexa488-MEK5 (AID 1529).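 Further: Alexa488 bead fluorescence after subtracting the streptavidin-only scavenger bead signal.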 As to conditions: bead-based flow cytometry, Alexa488-MEK5 binding to MEKK3; at 10 µM; actives lie on both sides; 0 = blocked by unlabeled MEK5, 100 = vehicle. Background: A flow cytometer gives signals particle by particle.
As for `COc1ccc(CCNc2nc3ccc(C)cc3n3cnnc23)cc1OC`, the binding response (% of control) was 102% (inactive).
As for `CC(C)(C)OC(=O)N1CCC(C(=O)NNC(=O)c2ccc(Cl)cc2Cl)CC1`, the figure is 101% (inactive); as for `COc1cccc(/C(C)=N/Nc2ncc(Cl)cc2Cl)c1`, 135% (active); as for `COc1cccc(OC)c1C(=O)Nc1ccc2c(c1)n(C)c(=O)n2C`, 109% (inactive).
Consider `COc1cccc(OCC(=O)Nc2ccccc2C(N)=O)c1`, for which the binding response (% of control) is 110% (inactive).
Turning to `CC(C)CNC(=O)C(=O)NCc1ccccc1`, the binding response (% of control) is 96% (inactive).
Take `COc1ccc(C(=O)NCC(=O)N/N=C/c2ccc([N+](=O)[O-])s2)cc1OC`: the binding response (% of control) was 102% (inactive).
Regarding `CCC(=C/c1sc2ccc3ccccc3c2[n+]1C)/C=C1\Sc2ccc3ccccc3c2N1C`, the binding response (% of control) was 23% [inhibitor] (active).
Consider `CN(C)c1ccc(NC(=O)CN2C3CCCC2CC(NC(=O)c2ccccc2)C3)cc1` (centres undefined), for which the binding response (% of control) was 104% (inactive).
Take `O=C(Nc1ccc(O)cc1)c1ccc(NC(=O)c2ccco2)cc1`: the binding response (% of control) is 101% (inactive).
With `CCOc1ccc(NC(=O)Nc2cc(C)ccc2OC)cc1` the figure was 71% [inhibitor] (active); with `C=CCC1(C(=O)N(C)Cc2ccccc2)CCN(C(=O)OC(C)(C)C)CC1`, 97% (inactive); with `COc1ccc(NC(=O)COc2ccc(C(=O)c3ccc(F)cc3)cc2)cc1S(N)(=O)=O`, 100% (inactive).
Regarding `O=C(NCc1ccccn1)c1c(O)c2c([nH]c1=O)CCCC2`, the binding response (% of control) was 107% (inactive).
Take `O=C(Cc1c(F)cccc1Cl)N1CCN(C(=O)c2ccco2)CC1`: the binding response (% of control) was 103% (inactive).
With `O=C(NC(Cc1c[nH]c2ccccc12)C(=O)O)/C(=C/c1ccco1)NC(=O)c1ccccc1` (centres undefined), the binding response (% of control) was 101% (inactive).
With `CCOC(=O)c1cc2occc2n1CC(=O)NC1CCC(C)CC1` (centres undefined) the figure was 104% (inactive); with `FC(F)(F)c1nnc2c3ccccc3c(Cl)nn12`, 107% (inactive).
Turning to `C(=N\N1CCN(c2ccccn2)CC1)/C1=C(N2CCOCC2)C(=C/c2ccccc2)/CC1`, the binding response (% of control) is 102% (inactive).
With `CCS(=O)(=O)Nc1ccc(C2=NN(C(C)=O)C(c3cccs3)C2)cc1` (centres undefined) the figure was 55% (inactive); with `Cc1cnc(NC(=O)CSc2nnc(C)s2)s1`, 100% (inactive); with `CCn1cc(CN2CCC(C(=O)Nc3cccc(-c4cccc(Cl)c4)c3)CC2)c(C)n1`, 107% (inactive).
Regarding `COc1ccc(CN(C)C(=O)Cc2ccsc2)c(OC)c1OC`, the binding response (% of control) was 103% (inactive).
Turning to `CCc1ccc(NC(=O)COC(=O)c2cccs2)cc1`, the binding response (% of control) was 101% (inactive).
With `COc1ccc(C2CC(=O)Nc3cc(C)c(C)cc32)c(OC)c1OC` (centres undefined), the binding response (% of control) was 0% [inhibitor] (active).
Consider `COc1cccc(CNS(=O)(=O)c2ccc3c(c2)N(C(C)=O)CCS3)c1`, for which the binding response (% of control) is 93% (inactive).
`COc1ccc(C(C(=O)NC(C)(C)C)N(Cc2ccc(F)cc2)C(=O)CCC(=O)Nc2cc(C)on2)cc1` (centres undefined): the binding response (% of control) was 100% (inactive).
Take `Cc1ccc(SCC(=O)Nc2ccc3c(c2)OCCO3)cc1`: the binding response (% of control) is 127% (inactive).
With `c1ccc(-c2cc(N3CCCCC3)c3ccccc3n2)cc1` the figure was 100% (inactive); with `COc1cccc(CNC(=O)CCC2CCCN(C(=O)c3ccc(F)c(Cl)c3)C2)c1` (centres undefined), 99% (inactive); with `CN(CCc1ccccn1)C(=O)c1ccc(OC2CCN(CCc3ccccc3)CC2)cc1`, 98% (inactive).
With `COc1cccc(NC(=S)N(Cc2ccc(C)cc2)Cc2ccccn2)c1` the figure was 104% (inactive); with `CCn1c(=O)c2cc(C(=O)Nc3cccc(C(C)=O)c3)sc2c2ccccc21`, 106% (inactive).
Turning to `COc1ccc(C(=O)NCc2nnc(SCC(=O)Nc3cccc(OC)c3)o2)cc1`, the binding response (% of control) was 102% (inactive).
With `COc1ccc(N2CCN(C(=O)CN3C(=O)COc4ccccc43)CC2)cc1` the figure was 101% (inactive); with `CC1CN(C(=S)Nc2cccc(F)c2)CC(C)O1` (centres undefined), 105% (inactive); with `O=C(CSc1ccc(-c2ccc(F)cc2)nn1)Nc1ccc2c(c1)OCCO2`, 133% (active).
Consider `O=C(Nc1ccc(S(=O)(=O)N2CCCCCC2)cc1)c1c(F)cccc1F`, for which the binding response (% of control) is 101% (inactive).
As for `CCOC(=O)CNC(=O)CSc1nc2cccnc2n1CC`, the binding response (% of control) was 127% (active).
Consider `Cc1cc(C)nc(-n2nc(C)cc2NC(=O)c2ccc(F)cc2F)n1`, for which the binding response (% of control) is 105% (inactive).
On to `O=C(CNC(=O)c1ccc(Br)o1)NCC1CCCO1` (centres undefined), for which the binding response (% of control) is 102% (inactive).
As for `CC1(C)CC[C@]2(C(=O)O)CC[C@]3(C)C(=CCC4[C@@]5(C)CC[C@H](O)C(C)(C)C5[C@H](O)C[C@]43C)[C@@H]2C1` (some centres undefined), the binding response (% of control) was 101% (inactive).
With `COc1cc(OC)cc(C(=O)OCC(=O)Nc2sccc2C(N)=O)c1`, the binding response (% of control) is 97% (inactive).
Regarding `Cc1c(C(=O)N2CCCC2)c(S(=O)(=O)NCC(C)c2ccccc2)c(C)n1C` (centres undefined), the binding response (% of control) is 101% (inactive).
On to `O=C(O)c1ccc(NC(=O)c2ccc(COc3ccc(Cl)cc3)o2)cc1`, for which the binding response (% of control) was 103% (inactive).
As to `CC1CN(CC(=O)NC(C)c2ccccc2)CC(C)O1` (centres undefined), the binding response (% of control) was 101% (inactive).
`O=C(Nc1ccn(Cc2ccccc2)n1)c1n[nH]c([N+](=O)[O-])c1Cl`: the binding response (% of control) is 99% (inactive).
Consider `COc1ccc(C(=O)C[n+]2ccc(N)c(C)c2C)cc1`, for which the binding response (% of control) was 92% (inactive).
With `COc1ccccc1CN1CCCC(N2CCN(c3ccc(F)cc3)CC2)C1` (centres undefined), the binding response (% of control) was 104% (inactive).
Regarding `COc1ccccc1CNC(=O)c1ccc(N(C)S(=O)(=O)c2ccc(C)cc2)cc1`, the binding response (% of control) is 96% (inactive).
With `COCCNC(=S)Nc1cc(S(=O)(=O)N2CCOCC2)ccc1N1CCCCC1`, the binding response (% of control) is 99% (inactive).
Consider `CCCCCC(O)(CCN1CCCCC1)c1ccccc1` (centres undefined), for which the binding response (% of control) is 104% (inactive).
For the molecule `Clc1ccc(-c2nnc(SCc3nc4ccccc4s3)o2)cc1`, the binding response (% of control) was 150% (active).
`CC(C)(C)NC(=O)Cn1cnc([N+](=O)[O-])n1`: the binding response (% of control) was 1% [inhibitor] (active).
For `CCCn1c(C)cc(/C=C(\C#N)C(=O)OCC(=O)Nc2cc(OC)c(OC)c(OC)c2)c1C`, the binding response (% of control) was 101% (inactive).
Take `COCc1ccc(C(=O)NC2CC(C)(C)Cc3c2cnn3-c2ccc(C)cc2)o1` (centres undefined): the binding response (% of control) is 97% (inactive).
With `COc1ccc(S(=O)(=O)Nc2ccccc2C(=O)N2CCCC2)cc1C` the figure was 104% (inactive).
As for `CC1CCN(C2=NC(=O)/C(=C/c3cn[nH]c3-c3ccccc3)S2)CC1`, the figure is 130% (active); as for `C=CCn1c(C2CC(=O)N(c3ccc(C)cc3)C2)nc2ccccc21` (centres undefined), 96% (inactive).
For the molecule `Cc1cccc(NC(=O)CCN2CC(C)CC(C)C2)c1` (centres undefined), the binding response (% of control) was 107% (inactive).
As for `O=C(COC(=O)c1ccccc1)Nc1cccc(S(=O)(=O)N2CCOCC2)c1`, the binding response (% of control) was 104% (inactive).
Take `O=C(Nc1cccc2ncccc12)c1ccc(-c2ccc(Cl)cc2Cl)o1`: the binding response (% of control) is 102% (inactive).
Consider `CCOC(=O)C(NS(=O)(=O)c1ccc(C)cc1)(C(F)(F)F)P(=O)(OCC(C)C)OCC(C)C` (centres undefined), for which the binding response (% of control) is 140% (active).
As for `Cc1ccc(-n2c(SCC(=O)N3c4ccccc4Sc4ccccc43)nnc2-c2ccncc2)cc1`, the figure is 97% (inactive); as for `NC(=S)N/N=C/c1coc2cc(Cl)ccc2c1=O`, 92% (inactive); as for `CC(C)[C@H](NC(=O)N1CCn2c1nc1ccccc12)C(=O)NCCc1ccccc1`, 100% (inactive).
As for `COc1cc(-c2nc(-c3ccncc3)no2)cc(OC)c1OC`, the figure is 1% [inhibitor] (active).
For the molecule `O=C(O)CCCN1C(=O)c2ccccc2Sc2ncccc21`, the binding response (% of control) is 107% (inactive).
Take `Cc1nn(-c2ccccc2)c(C)c1NC(=O)CCl`: the binding response (% of control) is 138% (active).
Take `O=C(Nc1ccc2c(c1)CCC2)c1ccc(Br)s1`: the binding response (% of control) is 86% (inactive).
In the case of `O=C(CNC(=O)C(c1ccccc1)c1ccccc1)N/N=C\c1ccc2c(c1)OCO2`, the binding response (% of control) was 104% (inactive).
For `CCOC(=O)/C(C#N)=C/c1ccc(N2CCCCC2)cc1`, the binding response (% of control) is 99% (inactive).
Take `CCOC(=O)C1CCN(C(=O)c2ccccc2N(C)S(=O)(=O)c2ccccc2)CC1`: the binding response (% of control) is 105% (inactive).
Take `COc1cc2c(cc1OC)C(C(=O)Nc1cc(C)c(OC)c(C)c1)CC(=O)N2` (centres undefined): the binding response (% of control) was 109% (inactive).
With `CCNS(=O)(=O)c1ccc(CCC(=O)N2CCN(c3cc(Cl)ccc3C)CC2)cc1`, the binding response (% of control) is 103% (inactive).
For `Cc1ccccc1C(=O)NNC(=O)CN1C(=O)c2ccccc2C1=O`, the binding response (% of control) was 135% (active).
As to `COC(=O)c1sc(C(F)(F)F)c(-c2ccccc2)c1S(=O)(=O)N(C)C`, the binding response (% of control) is 106% (inactive).
With `Cc1c(C)n(Cc2ccc(Cl)cc2)c2ccc(C(=O)NCCCN3CCOCC3)cc12`, the binding response (% of control) is 106% (inactive).
For `CCOc1ccc(C(c2c(C)[nH][nH]c2=O)c2c(C)[nH][nH]c2=O)cc1OCC`, the binding response (% of control) was 152% (active).
On to `COc1ccc(OC)c(/C(C)=N\NC(=O)c2cc3cc(Cl)ccc3n2C)c1`, for which the binding response (% of control) is 103% (inactive).
With `COc1ccc(CNC(=O)CN(Cc2ccccc2Cl)C(=O)c2csnn2)cc1`, the binding response (% of control) was 104% (inactive).
Regarding `Cc1[nH]c2ccc(S(N)(=O)=O)cc2c1C`, the binding response (% of control) is 81% [inhibitor] (active).
Turning to `COc1cccc(/C=N/NC(=O)c2[nH]nc3c2CCc2ccccc2-3)c1O`, the binding response (% of control) is 102% (inactive).
Take `O=C(CN(c1cc(C(F)(F)F)ccc1Cl)S(=O)(=O)c1ccccc1)NCc1cccnc1`: the binding response (% of control) was 101% (inactive).
On to `COC(C[C@H](O)CC(=O)[C@@H](C)OCc1ccccc1)OC`, for which the binding response (% of control) is 101% (inactive).
Regarding `C#CCOc1ccccc1/C=C1/C(=O)ON=C1C`, the binding response (% of control) was 110% (inactive).
As to `COc1ccccc1N=Cc1c(O)c2ccccc2oc1=O`, the binding response (% of control) is 121% (inactive).
With `Cc1ccc(N2C(=O)CC(N3CCSCC3)C2=O)c(C)c1` (centres undefined) the figure was 55% [inhibitor] (active); with `O=C(c1cccs1)N(Cc1cc2ccccc2[nH]c1=O)CC1CCCO1` (centres undefined), 99% (inactive); with `CCOc1ccc(NC(=O)Nc2ccc(N(C)C(C)=O)cc2)cc1`, 101% (inactive).
As for `CC(=O)N1CCN(S(=O)(=O)c2ccc(C)c([N+](=O)[O-])c2)C1C(C)C` (centres undefined), the figure is 128% (active); as for `NS(=O)(=O)c1ccc(-c2ccc(/C=C3\SC(=O)NC3=O)o2)cc1`, 100% (inactive); as for `CCNC(=O)Nc1ccc(S(=O)(=O)Nc2cnc(C)nc2C)cc1`, 101% (inactive).
As to `COc1ccc(/C=C/C(=O)OCC(=O)Nc2cccc(Oc3ccccc3)c2)c(OC)c1`, the binding response (% of control) is 106% (inactive).
